# Only some compounds are listed: those with a hit (about 10% of all), similar ones and a draw of the others.
# Six1-Eya2 inh – blocks human Six1 binding to Eya2; AlphaScreen GST-Six1/His-Eya2 binding, biochemical; stronger effect = lower value; activity change, % (test concentration not listed); 0.56% of 360,000 active; in the data active means activity change below about -65%; inconclusive means mostly about -30% to -63%; further: on the % scale 0 is the no-effect control and ±100 the full control effect
#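 GST-Six1 + His-Eya2 (5X stock: 250/500 nM); Tris pH 8.0, 300 mM NaCl, 0.05% BSA, 0.02% Tween 20; GSH donor/Ni acceptor beads; 1 h 37 °C dark; AlphaScreen readout.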
# JMJD2A Tudor – blocks the human JMJD2A Tudor domain. Potency, µM (top dose mostly 114 µM), without a hit: at the highest dose activity change, negative = inhibition, usual class: inhibitors. 4.4% of 390,000 active. AlphaScreen JMJD2A-Tudor / H3K4me3 peptide binding; further: potency means the concentration at half of the fitted maximal effect; on the % scale 0 is the no-effect control and ±100 the full control effect; nearly all actives have a fitted effect of over 50% in size
# HP1b chromo inh – inhibitors of HP1-beta chromodomain binding to methylated histone tails | P83916 | AID 540317 | Potency, µM (titrated, usually from 114 µM), for the others: top-dose activity change, negative = inhibition, actives largely listed as inhibitors | 0.56% of 390,000 active | AlphaScreen HP1-beta / biotin-H3K9me3 peptide binding; further: potency means the concentration at half of the fitted maximal effect; nearly all actives have a fitted effect of over 70% in size
#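 HP1-beta protein (50 nM final) preincubated 30 min at room temperature with biotinylated H3(1-18)K9me3 peptide (50 nM) in PBS pH 7.4, 0.01% Tween-20, then compound added for 30 min. AlphaScreen streptavidin donor/nickel chelate acceptor beads (10 ug/mL final), 30 min dark, luminescence read.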
# CtBP-E1A blk – blocks the CtBP interaction with E1A; AlphaScreen GST-E1A/His-CtBP binding, 1536-well; stronger effect = lower value; activity change, % (test concentration not listed); 0.49% of 340,000 active; AID 651724; in the data active means activity change below about -65%; inconclusive means mostly about -30% to -63%; further: on the % scale 0 is the no-effect control and ±100 the full control effect
#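 Steps: dispense buffer (Tris pH 8.0, NaCl 300 mM, TCEP 1 mM, BSA, Tween 20); add 5X protein mix (GST-E1A, His-CtBP, 125 nM each); pin 23 nL compound; 2 h at 37 °C, dark; add 5X beads (50 ug/mL); 1 h; read.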
# BAZ2B inh – blocks human BAZ2B. Q9UIF8. AlphaScreen BAZ2B-H3K14Ac peptide displacement. Potency, µM (titrated, usually from 114 µM), inactives show at the top dose activity change, negative = inhibition, hits mostly inhibitors. 4.4% of 360,000 active; further: potency means the concentration at half of the fitted maximal effect; on the % scale 0 is the no-effect control and ±100 the full control effect; nearly all actives have a fitted effect of over 60% in size
# Target sequence (Q9UIF8 whole entry, looked up): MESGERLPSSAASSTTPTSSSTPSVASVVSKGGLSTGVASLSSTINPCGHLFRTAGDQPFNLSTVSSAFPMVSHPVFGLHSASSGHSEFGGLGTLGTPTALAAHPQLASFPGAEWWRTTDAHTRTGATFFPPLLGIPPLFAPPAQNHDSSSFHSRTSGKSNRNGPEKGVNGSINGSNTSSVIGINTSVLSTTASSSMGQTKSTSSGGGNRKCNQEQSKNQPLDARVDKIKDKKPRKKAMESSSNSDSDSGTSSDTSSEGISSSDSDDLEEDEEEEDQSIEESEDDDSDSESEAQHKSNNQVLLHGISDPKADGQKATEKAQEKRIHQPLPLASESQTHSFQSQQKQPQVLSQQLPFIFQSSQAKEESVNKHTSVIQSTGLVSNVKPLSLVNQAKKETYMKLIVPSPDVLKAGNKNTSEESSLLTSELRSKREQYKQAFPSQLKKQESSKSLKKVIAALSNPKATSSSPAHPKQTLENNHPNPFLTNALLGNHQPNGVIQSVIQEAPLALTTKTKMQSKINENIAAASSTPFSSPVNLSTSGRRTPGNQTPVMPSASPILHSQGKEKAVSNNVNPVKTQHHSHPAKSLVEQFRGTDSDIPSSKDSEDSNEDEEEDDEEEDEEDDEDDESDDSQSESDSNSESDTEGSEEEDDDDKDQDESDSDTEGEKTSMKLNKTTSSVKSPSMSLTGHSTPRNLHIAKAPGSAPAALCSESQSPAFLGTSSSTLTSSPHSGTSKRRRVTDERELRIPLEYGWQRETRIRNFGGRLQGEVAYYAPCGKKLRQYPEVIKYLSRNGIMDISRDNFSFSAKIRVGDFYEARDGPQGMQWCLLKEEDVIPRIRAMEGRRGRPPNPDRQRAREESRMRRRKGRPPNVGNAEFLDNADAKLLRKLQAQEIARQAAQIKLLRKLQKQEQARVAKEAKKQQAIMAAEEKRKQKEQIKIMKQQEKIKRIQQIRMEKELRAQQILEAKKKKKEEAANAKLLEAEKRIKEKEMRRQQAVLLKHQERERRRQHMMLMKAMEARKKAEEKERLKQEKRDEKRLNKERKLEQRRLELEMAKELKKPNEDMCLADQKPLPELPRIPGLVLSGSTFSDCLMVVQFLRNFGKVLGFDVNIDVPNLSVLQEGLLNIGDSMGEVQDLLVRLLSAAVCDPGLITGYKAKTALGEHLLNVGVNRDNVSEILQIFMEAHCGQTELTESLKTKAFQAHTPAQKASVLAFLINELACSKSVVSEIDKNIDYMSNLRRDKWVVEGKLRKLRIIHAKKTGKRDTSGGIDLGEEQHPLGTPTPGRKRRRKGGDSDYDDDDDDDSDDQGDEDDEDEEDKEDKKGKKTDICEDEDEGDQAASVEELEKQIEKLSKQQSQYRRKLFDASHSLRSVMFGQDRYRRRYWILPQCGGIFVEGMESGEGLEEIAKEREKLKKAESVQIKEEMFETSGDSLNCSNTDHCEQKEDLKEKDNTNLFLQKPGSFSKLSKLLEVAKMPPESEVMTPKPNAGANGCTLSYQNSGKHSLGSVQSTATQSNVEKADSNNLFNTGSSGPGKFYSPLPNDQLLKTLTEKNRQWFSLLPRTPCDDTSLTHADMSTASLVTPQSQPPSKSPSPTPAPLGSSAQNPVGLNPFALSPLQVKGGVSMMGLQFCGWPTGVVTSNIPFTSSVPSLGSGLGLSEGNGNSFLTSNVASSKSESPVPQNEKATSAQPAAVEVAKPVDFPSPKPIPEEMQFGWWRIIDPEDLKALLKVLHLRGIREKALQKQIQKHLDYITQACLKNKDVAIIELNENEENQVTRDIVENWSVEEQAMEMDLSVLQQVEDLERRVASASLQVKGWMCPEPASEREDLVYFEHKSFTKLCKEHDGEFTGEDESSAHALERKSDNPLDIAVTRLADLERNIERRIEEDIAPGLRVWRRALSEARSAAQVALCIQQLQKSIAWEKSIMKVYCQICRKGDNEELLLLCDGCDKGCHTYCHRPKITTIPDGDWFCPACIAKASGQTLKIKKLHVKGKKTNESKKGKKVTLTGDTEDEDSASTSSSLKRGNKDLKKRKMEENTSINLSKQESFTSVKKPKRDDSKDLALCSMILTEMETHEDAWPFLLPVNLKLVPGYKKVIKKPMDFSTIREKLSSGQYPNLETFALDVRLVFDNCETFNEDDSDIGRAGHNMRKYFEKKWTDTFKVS
#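 Compounds, titrated to a top concentration of 110 uM, were incubated 30 min at room temperature with preformed BAZ2B/acetyl-K14 H3 peptide complex (50 nM each). Proximity signal was measured by AlphaScreen after 20 min with beads.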
# G9a block – G9a (human) methyltransferase inhibition | Q96KQ7 | G9a H3K9 monomethylation, AlphaScreen, 2 h | Potency, µM (doses to about 102 µM), inactives show at the highest dose activity, negative = inhibition, usual class: inhibitors | 8.8% of 350,000 active; further: potency means the concentration at half of the fitted maximal effect; on the % scale 0 is the no-effect control and ±100 the full control effect; nearly all actives have a fitted effect of over 75% in size
#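 AlphaScreen detection with an anti-monomethyl H3K9 antibody quantified product after a 2 h room-temperature reaction containing 500 nM biotinylated H3K9 peptide, 20 µM SAM and 20 nM enzyme, which had been preincubated 15 min with compound.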
# Starred values were filed as active, the others as inactive; ? = inconclusive; . = no result shown; [ ] = remark or other dose. Unless noted, the call rests on the fitted dose curve; in most records, active means well fitted inhibition curve with a large enough effect; inconclusive means small, poorly fitted or top-dose-only effect; inactive means no such curve, though single readings can be large or run the other way.
SMILES,Six1-Eya2 inh,JMJD2A Tudor,HP1b chromo inh,CtBP-E1A blk,BAZ2B inh,G9a block
CCc1cc(-c2n[nH]c(=S)n2-c2ccccc2C)cs1,-1,35µM*,1%,4,-7%,1.8µM*
O=C(Cc1ccccc1)NCC(=O)OCC(=O)c1ccc2ccccc2c1,.,-3%[57.1 µM],23%[57 µM],.,.,.
CC(C)(C)NC(=O)CCN(/N=C/c1ccncc1)C1=NS(=O)(=O)c2ccccc21,-68*,-11%,24%,-82*,19%,?
Nc1ccc2c(c1)N1CCN=C1S2,1,-17%,-16%,-9,-6%,7.1µM*
COc1cccc(-c2nnc(SCC3CNC(=O)O3)n2-c2ccc(Cl)cc2)c1 (centres undefined),11,-13%,26%,8,12%,14µM*
COc1cc(C(=O)NC(C)c2ccc(-n3ccnc3)cc2)cc(OC)c1C (centres undefined),-6,79µM*,-5%,20,50µM*,3.5µM*
COC(=O)c1ccccc1NS(=O)(=O)c1cc2c3c(c1)CC(=O)N3CCC2,.,-11%,25%,.,-14%,-3%[59 µM]
COC(=O)C(Cc1c[nH]c2ccccc12)NC(=O)COc1cccc(C)c1 (centres undefined),.,-25%,29%,.,-26%,0%[59 µM]
CCCn1ncc(CN2CCC(Oc3ccc(C(=O)N4CCCC4)cc3)CC2)c1C,2,-13%,20%,3,-12%[57.1 µM],12%
Cc1ccc(S(=O)(=O)Nc2c(C)nn(C)c2C)cc1,-1,2%,36%,18,7%,2%
CCc1ccc(NC(=O)CS(=O)CC(=O)Nc2ccc(N3CCOCC3)cc2)cc1 (centres undefined),-2,40µM*,4%,9,79µM*,50µM*
COc1cccc(-c2nc3nc(C)cc(C)n3c2Nc2c(C)cccc2C)c1,-4,.,.,0,.,.
O=[N+]([O-])c1ccccc1/C=C/C=N/Nc1nc(N2CCCCC2)nc(N2CCCCC2)n1,1,?,?,2,?,40µM*
CCCC1=[N+](CC(=O)c2ccccc2)CCn2cccc21,-1,-15%,22%,-8,-34%,-14%[59 µM]
CCCOc1ccc(-c2cc(C(F)(F)F)c(C#N)c(SCCC(=O)O)n2)cc1,.,79µM*,-17%,.,?,-6%[59 µM]
COC(=O)CCC(=O)NC(=S)Nc1sc(C)c(C)c1C(N)=O,-5,-25%,1%,17,5%,8.9µM*
COc1ccc(N2CCN(C(=O)c3c(Cl)cnn3C)CC2)cc1,2,-12%,9%,-2,-1%,40%
Cc1nnc(N2CCC(C(=O)NCCC(C)C)CC2)c2nn(-c3ccc(Cl)cc3)c(C)c12,.,6%,30%,.,1%,9%[59 µM]
O=C(CN1CCCC1)Nc1ccc(OC(F)(F)F)cc1,-2,0.79µM*,?,4,?,.
Cc1ccc(S(=O)(=O)NC(C)c2ccccc2)cc1[N+](=O)[O-] (centres undefined),-6,-13%,41%,1,-16%,2%
COc1ccccc1CNC(=O)C1CCN(S(=O)(=O)c2ccc3nc4c(c(C(=O)O)c3c2)CCCC4)CC1,?,-22%,51%,?,-14%,.
Cc1cnc(CNc2ncncc2-c2ccc(N(C)C)cc2)cn1,.,.,.,.,.,-46%[0.501 µM]
C[C@@H]1C(=O)O[C@@H]2C[C@]34[C@H]5C[C@@H](C(C)(C)C)[C@@]36[C@@H](OC(=O)[C@@H]6O)O[C@@]4(C(=O)O5)[C@@]12O,.,.,.,.,.,23%[21.5 µM]
CN1CCC(Oc2ccccc2Sc2ccccc2)CC1,0,0.71µM*,?,-18,-37%,?
Cc1onc(-c2ccccc2)c1C(=O)NCc1ccc2c(c1)OCO2,0,-7%,35%,8,?,?
SMILES,Six1-Eya2 inh,JMJD2A Tudor,HP1b chromo inh,CtBP-E1A blk,BAZ2B inh,G9a block
O=C(O)CN1C(=O)/C(=C\c2cn(-c3ccccc3)nc2-c2ccccc2)SC1=S,11,50µM*,-21%[57 µM],-10,?,11µM*
O=C(O)c1ccccc1C(=O)Nc1n[nH]c(=S)s1,0,13µM*,28µM*,1,32µM*,1.4µM*
Cc1nn(-c2ccccc2)c(C)c1NC(=O)COC(=O)CC(C)c1ccccc1 (centres undefined),-1,16µM*,27%,-2,8%,?
O=C(O)Cn1c(=O)c2c3c(sc2n(Cc2ccccc2)c1=O)CCCC3,0,0%,59%,.,89µM*,-34%
Cc1cc(N=Nc2ccc(Cl)cc2)cc(CN2CCCC2)c1O,?,28µM*,20µM*,?,10µM*,.
Cc1cc(C(=O)OCC(=O)c2ccc(Cl)c([N+](=O)[O-])c2)c2cccc(C)c2n1,-14,22µM*,-10%,-1,?,?
CC(=O)NCc1ccc(S(=O)(=O)N/N=C/c2ccccc2)cc1,9,2%,49%,19,-19%,3.2µM*
CCCN(Cc1nnc(-c2ccccc2Cl)o1)C(=O)c1cc([N+](=O)[O-])cc([N+](=O)[O-])c1,-9,-27%,0%,-4,.,50µM*
Cc1cccc(NC(=O)CCS(=O)(=O)c2ccc3c(c2)n(C)c(=O)c(=O)n3C)c1C,.,9%,42%,.,33%,45%[59 µM]
COc1cc(C(c2c(C)[nH][nH]c2=O)c2c(C)[nH][nH]c2=O)ccc1OC(C)C,2,-6%,37%,5,?,-42%
Cc1ccc(-c2noc(CN(C3CCCCC3)S(=O)(=O)c3ccc(Cl)cc3)n2)cc1,.,17%,59%,.,-1%,29%[59 µM]
O=C(CCS(=O)(=O)Cc1ccccc1)NCCc1ccccc1,9,-1%,27%,-6,-2%,2%
O=C(Nc1ccc(C(=O)O)cc1)Nc1ccc([N+](=O)[O-])cc1,-6,-4%,36%,0,5%,11%
Cc1ccc(-c2nnc(-n3ncc(C#N)c3N)c3ccccc23)cc1C,11,-19%,14%,2,-6%,-1%[59 µM]
Nc1ccc(N2CCN(c3cccc(Cl)c3)CC2)cc1,?,45µM*,?,-3,35µM*,4µM*
Cc1ccc(C)c(S(=O)(=O)N2CCN(c3nc(-c4cccnc4)nc4ccccc34)CC2)c1,-12,-17%,25%,-12,-24%,8%[2.33 µM]
CCc1cccc(C)c1NC(=O)CNCc1ccccc1,-1,8.9µM*,?,12,56%,18µM*
COc1ccc(NC(=O)CN(C)C(=O)c2ccc3ccccc3n2)cc1,-11,-20%,-10%,-3,.,.
CCN(CC)S(=O)(=O)c1cccc(C(=O)NCC2CCCO2)c1 (centres undefined),9,-8%,27%,11,?,6%
Cc1cc(C)n(C)c(=O)c1C#N,3,-3%,25%,-5,-35%,-10%
COc1ccc(N2CCN(C(=O)CCS(=O)(=O)c3cc4c(cc3Cl)NC(=O)CO4)CC2)cc1,.,?,17%,.,-6%,-22%[59 µM]
O=C(Nc1cc(F)ccc1F)c1cccc(-n2cnnn2)c1,8,-20%,13%,-7,-2%,?

# Source: PubChem BioAssay
